The supplement of paper PMC6555819

Test system: PXR:RXRa (NR concentration 270 nM, RXRa partner concentration 90 nM)
Experiment: PBM binding z-score (relative to random genomic background probes); higher = stronger binding; sequences stand for … in GC…GCGATTGACAGCGTAGAATGAAGG
Method in brief: (§1)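 Random background probes are the reference for binding z-scores. These scores derive from regression-normalized fluorescence on custom Agilent 4×180K protein-binding microarrays incubated 1 h with ligand-free nuclear receptor dimers. Binding was detected with antibodies against each partner (one per run).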

Sequence | PBM binding z-score
GGAACGATGGCAAAGTTGATAGCATCTGTCGACG | -0.402
CCTATTAGTTGACCATAAGGGCAACCAAAGCTCG | 1.18
TCATATAGGTAAATGCTAGCTGAAAGTCCGATCT | 0.592
GCTAGCAGGCCATTTGGGTCACTCATTGACGGGC | 0.252
GGAACGGGGGCAAAGTTGATAGCATCTGTCGACG | 3.21
TTACCAAGGTGAGCTGAGGTCGTTGGTCCAACTC | 4.68
CCTTGGAGGACAGAAGGTCAGAGCTGTCCGCTTT | 1.69
CGATCTAGGTCAGAACAGGACAGTGAAGGATGAT | 0.571
TAGCCTAGGTCATGCGCGCCAGTATAGTGTCGGC | 1.55
GCTGCTAGGTCAGCTTGGTCAGCTAACGGGTACG | 0.168
ACTATTAGTTTAGACGAGGGCAACCGATAGGTTG | 1.29
TCTTGTAGATCAGCAGGAGGTTAAGAAAGATCGA | 0.907
GCTAGCAGGCCATTGGGGTCACTCAATGACGGGC | 5.48
ACAGACAGGTGAAGAAGGTAACTCAGGCTATCAT | 0.0318
TCTTGTAGATCACAGGTTAAGAAAGCCGAAGCCT | 0.186
CCTAGTTGGTCAAGGTCACACACGCTATAGGTAC | 4.41
TAGCCTAGGTCATTCAGGGTCCAGTATAGAAAGC | 3.27
CAAACTAGGTCAGGAGGTCAAAGTCCGCTTCCCG | 5.16

Test system: PXR homodimer (NR concentration 270 nM)
Experiment: as above
Method in brief: as §1

Sequence | PBM binding z-score
CCTACTGGGCCATTCAGAGGTCAGTGATCATATG | 0.543
CCTCGGAGGACAACAGGAGGTTAGAGCTGCCAGA | -0.363
TGAATCAGGTTAAAGATCAGGGAACGTGGCGTCG | -0.173
CGTCCATGGTCAGCAGGTCAGTGAAAGCGACGTG | -0.486
GCGACTGGGGCCAAGCAGGTTACCATAAGGTTGG | -0.184
CTGGAAAGGTCGGTTGAGGTGAGTATACGGATAA | -0.0647
TCATATAGGTAAAGGTCAAAGTCGAACGATATGA | 1.88
ACAGACAGGTGATGGAGGTAACTCAGGCTATCAT | -0.184
TTACCAAGGTGAGCTGAGGACGTTGATCCAACTC | -0.289
TCTAGTTGGTCAAAGGTCACACACTCGAAATGCG | 1.83
ACTAGCAGGCCAAGGGTAACTCAAGATTAGTCCG | -0.127
CGTCCCAGGTCAAAGGTCAGTGAAGAGATGACGG | 1.05
GCGACTAGGGCAAAGCAGGTTACCATAAGGTTGG | -0.481
ATCTCTAGGCAACCAAGTTCAGTGAATGCCGAAC | 1.43
GCATATAGGAAATACAAGGTGAAAGTCCGATTGT | 0.0769
ATCTCTAGGTAACCAAGTTCAGTTAATGCCGAAC | 2.39
GCGACTGGGGCAAAGCAGGGTACCATAAGGTTGG | -0.367
CTACCAAGGTGAACAAGGTTGTTGATTACTATTC | 0.435
CCTGCTAGGTCAATTGTCAGCTAAAGCAGCTCGC | -0.49
GCTCGGAGGACAAGGTCATAGCTTTGTCCGTAGA | 0.287

Sequence | PBM binding z-score
ACTCGGAGGAAAAAGGTCAGAGCTACGCCAGTGA | 0.00836
TCTCGGAGGACACGAAGGTCAGAGCGTTCCAGAG | 0.555
GGAACGATGGCAAAGTTGATAGCATCTGTCGACG | -0.23
CCTATTAGTTGACCATAAGGGCAACCAAAGCTCG | 1
TCATATAGGTAAATGCTAGCTGAAAGTCCGATCT | 0.27
GCTAGCAGGCCATTTGGGTCACTCATTGACGGGC | -0.137
GGAACGGGGGCAAAGTTGATAGCATCTGTCGACG | 1.78
TTACCAAGGTGAGCTGAGGTCGTTGGTCCAACTC | 0.529
CCTTGGAGGACAGAAGGTCAGAGCTGTCCGCTTT | 0.0669
CGATCTAGGTCAGAACAGGACAGTGAAGGATGAT | -0.0995
TAGCCTAGGTCATGCGCGCCAGTATAGTGTCGGC | -0.618
GCTGCTAGGTCAGCTTGGTCAGCTAACGGGTACG | -0.979
ACTATTAGTTTAGACGAGGGCAACCGATAGGTTG | 0.902
TCTTGTAGATCAGCAGGAGGTTAAGAAAGATCGA | -0.404
GCTAGCAGGCCATTGGGGTCACTCAATGACGGGC | 8.59
ACAGACAGGTGAAGAAGGTAACTCAGGCTATCAT | 0.0524
TCTTGTAGATCACAGGTTAAGAAAGCCGAAGCCT | -0.359
CCTAGTTGGTCAAGGTCACACACGCTATAGGTAC | 2.97
TAGCCTAGGTCATTCAGGGTCCAGTATAGAAAGC | 0.324
CAAACTAGGTCAGGAGGTCAAAGTCCGCTTCCCG | 2.29

Test system: RARa:RXR (NR concentration 270 nM, RXRa partner concentration 90 nM)
Experiment: as above
Method in brief: as §1

Sequence | PBM binding z-score
CCTACTGGGCCATTCAGAGGTCAGTGATCATATG | 2.64
CCTCGGAGGACAACAGGAGGTTAGAGCTGCCAGA | -0.127
TGAATCAGGTTAAAGATCAGGGAACGTGGCGTCG | 1.17
CGTCCATGGTCAGCAGGTCAGTGAAAGCGACGTG | 0.728
GCGACTGGGGCCAAGCAGGTTACCATAAGGTTGG | 0.223
CTGGAAAGGTCGGTTGAGGTGAGTATACGGATAA | 2.05
TCATATAGGTAAAGGTCAAAGTCGAACGATATGA | 6.36
ACAGACAGGTGATGGAGGTAACTCAGGCTATCAT | 0.033
TTACCAAGGTGAGCTGAGGACGTTGATCCAACTC | 1.03
TCTAGTTGGTCAAAGGTCACACACTCGAAATGCG | 7.45
ACTAGCAGGCCAAGGGTAACTCAAGATTAGTCCG | 0.0162
CGTCCCAGGTCAAAGGTCAGTGAAGAGATGACGG | 8.49
GCGACTAGGGCAAAGCAGGTTACCATAAGGTTGG | 0.775
ATCTCTAGGCAACCAAGTTCAGTGAATGCCGAAC | 0.461
GCATATAGGAAATACAAGGTGAAAGTCCGATTGT | 0.702
ATCTCTAGGTAACCAAGTTCAGTTAATGCCGAAC | 1.24
GCGACTGGGGCAAAGCAGGGTACCATAAGGTTGG | 0.315
CTACCAAGGTGAACAAGGTTGTTGATTACTATTC | 0.73
CCTGCTAGGTCAATTGTCAGCTAAAGCAGCTCGC | 1.34
GCTCGGAGGACAAGGTCATAGCTTTGTCCGTAGA | 3.71

Sequence | PBM binding z-score
ACTCGGAGGAAAAAGGTCAGAGCTACGCCAGTGA | 3.29
TCTCGGAGGACACGAAGGTCAGAGCGTTCCAGAG | 1.84
GGAACGATGGCAAAGTTGATAGCATCTGTCGACG | -0.727
CCTATTAGTTGACCATAAGGGCAACCAAAGCTCG | 1.47
TCATATAGGTAAATGCTAGCTGAAAGTCCGATCT | 0.762
GCTAGCAGGCCATTTGGGTCACTCATTGACGGGC | 0.652
GGAACGGGGGCAAAGTTGATAGCATCTGTCGACG | 3.47
TTACCAAGGTGAGCTGAGGTCGTTGGTCCAACTC | 1.63
CCTTGGAGGACAGAAGGTCAGAGCTGTCCGCTTT | 2.36
CGATCTAGGTCAGAACAGGACAGTGAAGGATGAT | 1.13
TAGCCTAGGTCATGCGCGCCAGTATAGTGTCGGC | 2.62
GCTGCTAGGTCAGCTTGGTCAGCTAACGGGTACG | 0.718
ACTATTAGTTTAGACGAGGGCAACCGATAGGTTG | 1.26
TCTTGTAGATCAGCAGGAGGTTAAGAAAGATCGA | 0.574
GCTAGCAGGCCATTGGGGTCACTCAATGACGGGC | 5.19
ACAGACAGGTGAAGAAGGTAACTCAGGCTATCAT | 0.274
TCTTGTAGATCACAGGTTAAGAAAGCCGAAGCCT | 0.737
CCTAGTTGGTCAAGGTCACACACGCTATAGGTAC | 4.88
TAGCCTAGGTCATTCAGGGTCCAGTATAGAAAGC | 2.84
CAAACTAGGTCAGGAGGTCAAAGTCCGCTTCCCG | 6.31
